A short description of test [1]: Tanguay_ZF_120hpf_AXIS_legacy: (Legacy) Oregon State University Tanguay Lab 120 Hour Post-fertilization zebrafish Assay for Body Axis Malformation (AID 2283635).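 For AC50: potency for an increased fraction of larvae scored with body axis malformation.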 The procedure, abridged:
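Binary scoring of axis defects at 120 hpf under brightfield, fitted positive versus DMSO. Tropical 5D embryos, chorion removed by pronase at 4 hpf, were singly exposed in sealed, dark plates at 28C from 6 hpf; DMSO 0.64% final.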

Test [2] can be described thus: Tanguay_ZF_120hpf_EYE_legacy: (Legacy) Oregon State University Tanguay Lab 120 Hour Post-fertilization zebrafish Assay for Eye Malformation (AID 2283636).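 Note: binary presence or absence of eye malformation scored by brightfield in 120 hpf larvae.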 A digest of the protocol:
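Dechorionated wild-type Tropical 5D zebrafish embryos were exposed statically from 6 hpf, one per well, to 120 hpf at 28C in sealed, foil-covered plates with 0.64% DMSO. Eye malformation was scored present/absent by brightfield microscopy against DMSO controls.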

Test [3] in a line: Tanguay_ZF_120hpf_PE_legacy: (Legacy) Oregon State University Tanguay Lab 120 Hour Post-fertilization zebrafish Assay for Pericardial Edema (AID 2283640).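 For AC50: potency for increased incidence of pericardial edema versus DMSO baseline.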 A digest of the protocol:
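Scoring was binary, by brightfield microscopy at 120 hpf, and skipped where mortality occurred. Wild-type embryos were kept under sealed, foil-covered static exposure at 28C in 0.64% (vol/vol) DMSO.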

A short description of test [4]: Tanguay_ZF_120hpf_BRAI_legacy: (Legacy) Oregon State University Tanguay Lab 120 Hour Post-fertilization zebrafish Assay for Brain Malformation (AID 2283641). A digest of the protocol:
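Binary brightfield scoring of brain malformation at 120 hpf in Tropical 5D larvae held under static exposure at 28C (0.64% v/v DMSO), non-mortality endpoints skipped if dead. Positive control: 5uM trimethyltin chloride; fit versus DMSO.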

Test [5] can be described thus: Tanguay_ZF_120hpf_CFIN_legacy: (Legacy) Oregon State University Tanguay Lab 120 Hour Post-fertilization zebrafish Assay for Caudal Fin Malformation (AID 2283649). A digest of the protocol:
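Binary brightfield scoring of caudal fin defects at 120 hpf after static, light-shielded exposure at 28C from 6 hpf. Tropical 5D embryos, chorion removed with pronase at 4 hpf, final DMSO 0.64%.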

Test [6] can be described thus: Tanguay_ZF_120hpf_PIG_legacy: (Legacy) Oregon State University Tanguay Lab 120 Hour Post-fertilization zebrafish Assay for Pigmentation Malformation (AID 2283650). The procedure, abridged:
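Tropical 5D wild-type zebrafish embryos, dechorionated with pronase at 4 hpf, were exposed singly from 6 hpf to 120 hpf statically at 28C in sealed, dark plates with 0.64% DMSO; pigmentation scored present/absent by brightfield microscopy, fitted against DMSO.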

Test [7] can be described thus: Tanguay_ZF_120hpf_CIRC_legacy: (Legacy) Oregon State University Tanguay Lab 120 Hour Post-fertilization zebrafish Assay for Circulatory Malformation (AID 2283651). The procedure, abridged:
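Using wild-type Tropical 5D zebrafish, we exposed dechorionated embryos from 6 to 120 hpf in embryo medium with 0.64% DMSO. Circulatory defects were scored as present or absent; 5uM trimethyltin chloride served as positive control.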

A short description of test [8]: Tanguay_ZF_120hpf_SNOU_legacy: (Legacy) Oregon State University Tanguay Lab 120 Hour Post-fertilization zebrafish Assay for Snout Malformation (AID 2283637). The procedure, abridged:
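Tropical 5D wild-type zebrafish embryos, dechorionated with pronase at 4 hpf, were exposed singly from 6 hpf to 120 hpf statically at 28C in 0.64% DMSO. Snout malformation was scored present/absent by brightfield microscopy, fitted against DMSO.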

One may read the AC50 as the midpoint of the concentration-response curve, whichever way the signal moves.

Each structure is given as a SMILES string. Inconclusive results are not listed. The source made the active and inactive calls. Rule for the calls: active = hit-call score of the fitted dose curve at least 0.9, where 1 is the maximum; inconclusive = response in the unintended direction; inactive = score below 0.9.

Take `Cc1cccc(N)c1`: the compound was classed as inactive in test [1], in test [2], in test [3], in test [4], in test [5] and in test [6]. Moreover, the result in test [7] was inactive.
Regarding `O=C(O)C(Cl)Cl`, the result in test [1], in test [2], in test [3], in test [4], in test [5] and in test [6] was inactive. The compound was classed as inactive in test [7].
Turning to `CSC(C)(C)C=NO`, the compound was called inactive in test [1], in test [2], in test [3], in test [4], in test [5] and in test [6]. The outcome in test [7] was inactive.
In the case of `COCCOCCO`, the compound was called inactive in test [1], in test [2], in test [3], in test [4], in test [5] and in test [6]. Moreover, the call in test [7] was inactive.
For the compound `CCC1(c2ccccc2)C(=O)N=C(O)NC1=O` (stereo not drawn), the compound was classed as inactive in test [1], in test [2], in test [3], in test [4], in test [5] and in test [6]. The call in test [7] was inactive.
On to `CCC(C)(C)c1ccc(O)cc1`, for which the AC50 in test [1] was 19 µM (active); in test [2], 22.3 µM (active); in test [3], 44.5 µM (active); in test [4] it was 48.1 µM (active); in test [5] it was 48.8 µM (active); in test [6], 47.4 µM (active). Further, in test [7], the compound was classed as inactive.
Consider `O=C(O)C1C(C(=O)O)C2(Cl)C(Cl)=C(Cl)C1(Cl)C2(Cl)Cl` (stereo not drawn), for which the call in test [1], in test [2], in test [3], in test [4], in test [5] and in test [6] was inactive. Further, the result in test [7] was inactive.
Turning to `Nc1ccc2ccccc2c1`, the AC50 in test [1] was 33.4 µM (active); in test [2] it was 47.7 µM (active); in test [3], 42 µM (active); in test [4], 202 µM (active); in test [6], 46.5 µM (active). Further, the compound was classed as inactive in test [5] and in test [7].
As for `CCOP(=S)(OCC)SCSCC`, the result in test [1], in test [2], in test [3], in test [4], in test [5] and in test [6] was inactive. In test [7], the outcome was inactive.
Take `CCCCc1ccccc1`: the compound was called inactive in test [1], in test [2], in test [3], in test [4], in test [5] and in test [6]. Further, the call in test [7] was inactive.
For `CC(Cc1ccc(OCC(=O)O)cc1)NCC(O)c1csc(C(F)(F)F)n1` (stereo not drawn), the call in test [1], in test [2], in test [3], in test [4], in test [5] and in test [6] was inactive. Also, the outcome in test [7] was inactive.
Regarding `OCC1CO1` (stereo not drawn), the call in test [1], in test [2], in test [3], in test [4], in test [5] and in test [6] was inactive. Besides, the compound was called inactive in test [7].
For `c1ccc(OP(Oc2ccccc2)Oc2ccccc2)cc1`, the compound was classed as inactive in test [1], in test [2], in test [8], in test [3], in test [4] and in test [5]. The outcome in test [6] and in test [7] was inactive.
Consider `O=[N+]([O-])c1ccc(Cl)c(Cl)c1`, for which the outcome in test [1], in test [2], in test [3], in test [4], in test [5] and in test [6] was inactive. Moreover, the result in test [7] was inactive.
With `CC(Cl)(Cl)C(=O)O`, the result in test [1], in test [2], in test [3], in test [4], in test [5] and in test [6] was inactive. Also, the outcome in test [7] was inactive.
As for `O=P(Oc1ccccc1)(Oc1ccccc1)Oc1ccccc1`, the compound was classed as inactive in test [1], in test [2], in test [3], in test [4], in test [5] and in test [6].
As to `c1cc2c3c(cccc3c1)CC2`, the outcome in test [1], in test [2], in test [3], in test [4], in test [5] and in test [6] was inactive. The compound was classed as inactive in test [7].
Take `ClC1=C(Cl)C2(Cl)C3C(Cl)C(Cl)CC3C1(Cl)C2(Cl)Cl` (stereo not drawn): the call in test [1], in test [2], in test [3], in test [4], in test [5] and in test [6] was inactive.
Take `CCCCN(CCCC)N=O`: the compound was called inactive in test [1], in test [2], in test [3], in test [4] and in test [5].
With `CCOC(=O)c1ccccc1C(=O)OCC`, the outcome in test [1], in test [2], in test [8], in test [3], in test [4] and in test [5] was inactive. Further, the compound was called inactive in test [6] and in test [7].
